Hits are enriched below; roughly 2.1% of the tested compounds scored in any of these assays.
ADAM10 inh: human ADAM10 inhibitors, primary screen, biochemical, QFRET, HTS; inhibition, % at 7 µM; actives 0.62% (n = 370,000); recombinant ADAM10, EDANS/DABCYL FRET peptide cleavage, 3 h;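 active = inhibition above a per-campaign cutoff equal to the mean of compounds falling between control-based bounds plus 3 SD, cut at about 20% in these data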;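 note: 0% = DMSO wells while the 100% control is not disclosed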
ADAM17 inh: ADAM17 inhibitors, primary screen, biochemical, QFRET | Disintegrin and metalloproteinase domain-containing protein 17 (Homo sapiens), P78536 | recombinant ADAM17, EDANS/DABCYL FRET peptide cleavage | inhibition, % at 6.95 µM | actives 0.83% (n = 370,000);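 active = inhibition above the mean of compounds lying between control limits plus 3 SD, set per campaign, cut at about 8.5% in these data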;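 note: 0% = DMSO-only wells as the low control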
PLC-beta3 inh: human PLC-beta3 inhibitors, primary screen, biochemical, fluorescence; AID 720704, 2013; inhibition, % at 12.2 µM; Purified PLC-beta3, fluorogenic substrate; 1-phosphatidylinositol 4,5-bisphosphate phosphodiesterase beta-3 (Homo sapiens), Q01970; actives 0.18% (n = 370,000); in the data active = inhibition above about 11%;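 note: 0% = median of compound wells on plate and 100% = full blocker control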
PLCg1 inh: PLC-gamma1 enzyme inhibitors, primary screen, biochemical, fluorescence, purified enzyme | 1-phosphatidylinositol 4,5-bisphosphate phosphodiesterase gamma-1 (Homo sapiens), P19174 | fluorogenic substrate | inhibition, % at 12.2 µM | actives 0.84% (n = 370,000) | AID 720700, 2013; in the data active = inhibition above about 9.5%
Rce1 inh: yeast Rce1p protease inhibitors, primary screen, biochemical, fluorescence, cell-free homogeneous. calls only. actives 0.27% (n = 290,000). AID 2563, 2010. yeast membranes, quenched prenylated peptide cleavage fluorescence;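 active = fall in fluorescence gain of 50% or more versus controls, with final raw signal at or below 3038400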;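 note: plate controls were neutral control wells for no effect and wells lacking membranes for full effect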
Target sequence (Q03530 whole entry, looked up): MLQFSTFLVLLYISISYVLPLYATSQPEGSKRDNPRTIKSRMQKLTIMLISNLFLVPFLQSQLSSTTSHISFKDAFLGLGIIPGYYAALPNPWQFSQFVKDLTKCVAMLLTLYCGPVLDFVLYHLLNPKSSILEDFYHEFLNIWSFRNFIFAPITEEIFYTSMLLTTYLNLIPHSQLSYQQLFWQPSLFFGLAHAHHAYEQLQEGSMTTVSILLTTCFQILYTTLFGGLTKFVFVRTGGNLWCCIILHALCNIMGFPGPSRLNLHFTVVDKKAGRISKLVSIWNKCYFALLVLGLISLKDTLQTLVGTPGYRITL
ADAM10 confirm: human ADAM10 inhibitors, confirmation, biochemical, QFRET, triplicate. ADAM10 QFRET peptide cleavage, EDANS fluorescence. AID 743208, 2013. shares compounds with ADAM10 inh. actives 1% (n = 2,100). inhibition, % at 6.95 µM;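 active = inhibition above about 20% chosen separately for each screening run, limit read from the data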;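 note: 0% = DMSO wells and 100% = marimastat wells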
ADAM17 ctr: ADAM17 inhibitors, counter-screen for ADAM10 exosite inhibitor project, biochemical, QFRET, high throughput | actives 0.5% (n = 2,100) | inhibition, % at 6.95 µM | shares compounds with ADAM10 inh | AID 743214, 2013 | ADAM17 QFRET peptide cleavage, EDANS fluorescence;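 active = mean triplicate inhibition above the solvent-only control wells' mean plus 3 SD, cut at about 12% in these data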;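 note: 0% = DMSO wells and 100% = marimastat wells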
Starred values were filed as active, the others as inactive; i = inactive; / = no result given.

SMILES	ADAM10 inh	ADAM17 inh	PLC-beta3 inh	PLCg1 inh	Rce1 inh	ADAM10 confirm	ADAM17 ctr
Cc1ccc(N(C)C(=O)CCS(=O)(=O)c2ccc3c(c2)oc(=O)n3C)cc1	-8	0	-2	-2	i	/	/
O=c1[nH]c(C2CCN(S(=O)(=O)/C=C/c3ccccc3)CC2)nc2c1nnn2Cc1ccc(F)cc1	29*	8	-3	5	i	2	2
Cc1ccc(CS(=O)Cc2ccc(C(=O)N3CCN(c4ccccc4)CC3)o2)cc1 (configuration not stated)	-6	-5	-6	-4	i	/	/
COCCNC(=S)N1CCN(c2nc(-c3cccc(OC)c3)cs2)CC1	21*	5	-5	8	i	1	0
CCN(CC)CC(=O)Nc1ccc(-c2ccc(NC(=O)CN(CC)CC)c(OC)c2)cc1OC	-8	-9	1	1	i	/	/
CCCNC(=O)c1cc2c(c(-c3cccc(-c4ccccc4F)c3)n1)[C@H](CCO)N(C(=O)CC1CC1)C2	-3	0	-3	3	/	/	/
CC(C)CCNC(=O)c1onc(CSc2ccccn2)c1C(=O)NCCC(C)C	20*	6	-3	3	i	4	1
COc1ccccc1C1NC(=O)NC(C)=C1C(=O)OC1CCC(C)CC1 (configuration not stated)	0	-4	-2	0	i	/	/
O=[N+]([O-])c1cc(S(=O)(=O)Nc2cccc(C(F)(F)F)c2)ccc1-n1nnc2ccccc21	23*	6	-5	1	i	-1	0
CCOC1=C2[C@@H](CN(S(=O)(=O)c3ccc(C)cc3)[C@H]2c2cccc3ccccc23)[C@H]2C(=O)N(c3ccccc3)C(=O)[C@H]2C1	21*	6	0	0	/	10	3
Cc1cccc(OCC(=O)NNC(=O)c2cc3ccccc3oc2=O)c1	23*	7	-1	1	i	23*	13*
COc1cc2c(cc1OC)C(c1ccccc1)N(C(=O)c1ccccc1F)CC2 (configuration not stated)	21*	-1	2	8	i	1	0
O=C(NC(C(=O)N/N=C/c1cccc2ccccc12)c1n[nH]c(=O)c2ccccc12)c1ccccc1 (configuration not stated)	22*	7	0	3	i	19	6
COc1ccc(-n2c(SCc3ccc([N+](=O)[O-])cc3)nnc2-c2ccco2)cc1	0	-2	-1	0	/	/	/
CCNc1nnc(SCC(=O)N2c3ccccc3NC(=O)CC2C)s1 (configuration not stated)	-6	-2	-2	-2	/	/	/
Cc1ccc(N(CCC#N)C(=O)COC(=O)c2ccccn2)cc1	1	1	-3	1	i	/	/
CN(CC(=O)NCc1ccc(F)cc1)CC(=O)Nc1ccc(Cl)c(C(F)(F)F)c1	23*	5	-6	3	/	0	0
Cc1ccc(C(c2cc(Br)ccc2O)N2CCSCC2)cc1 (configuration not stated)	25*	6	3	4	i	1	0
CCS(=O)(=O)c1ccc2oc(Nc3ccc(OC)cc3)nc2c1	-4	-1	-5	0	i	/	/
CNC(=O)c1ccccc1NC(=O)C1CC(=O)N(C(C)C)C1 (configuration not stated)	1	1	-3	0	i	/	/
COC(=O)c1cc(NC(=O)CN(c2ccc(OC)cc2)S(=O)(=O)c2ccc(F)cc2)ccc1Cl	22*	9	1	-2	i	10	2
Cc1cccc(C)c1NC(=O)c1csc(COCCO)n1	-6	-5	4	0	/	/	/
O=C(/C=C/c1ccccc1)Nc1ccc(NC(=O)c2cccs2)cc1	22*	-2	7	8	i	2	1
O=C(c1ccccc1F)N1CCN(S(=O)(=O)c2ccc(S(=O)(=O)N3CCCCCC3)cc2)CC1	3	-1	-7	2	i	/	/
O=C(CCC1CCCNC1)c1ccccc1 (configuration not stated)	/	/	/	/	i	/	/
SMILES	ADAM10 inh	ADAM17 inh	PLC-beta3 inh	PLCg1 inh	Rce1 inh	ADAM10 confirm	ADAM17 ctr
C=CCC[C@@H](Cc1ccc(F)cc1)C(=O)OC[C@H](Cc1c[nH]c2ccccc12)NC(=O)[C@@H](CC=C)CC(=O)NCCO	25*	7	-3	9	/	1	0
COC(=O)[C@@]1(Cc2ccc(F)cc2)[C@H]2c3cc(C(=O)N(C)C)n(Cc4ccc(OC(F)(F)F)cc4)c3C[C@H]2CN1C(=O)c1ccccc1	11	8	-6	-1	i	/	/
Cc1onc(-c2c(F)cccc2Cl)c1C(=O)Nc1cc2cc([N+](=O)[O-])ccc2oc1=O	17	2	0	4	/	/	/
COc1cccc(-c2csc(N3CCN(CC(=O)NNC(=O)c4ccc(Cl)cc4)CC3)n2)c1	20*	5	5	5	i	0	0
COc1ccc(/C=N/NC(=O)c2ccn[nH]2)cc1COc1ccc(Cl)cc1	20*	7	-4	1	i	5	3
CC(=O)Nc1nc(C)c(CCC2OCCO2)c(=O)[nH]1	3	0	-7	3	i	/	/
CCOC(=O)c1c(NC(=O)C2CC2)sc2c1CC(C)(C)OC2	3	-4	3	2	i	/	/
O=C(CCSc1ccccc1)Nc1nccs1	-6	-5	-1	0	i	/	/
Cn1c(SCC(=O)N2CCN(c3ccccc3)CC2)nnc1-c1ccncc1	9	3	6	1	i	/	/
Cc1nn(C)c(C(=O)N/N=C/c2cccc(Oc3ccccc3)c2)c1Br	24*	1	-2	5	/	3	1
CCOc1cccc(C(=O)Nc2ccc(N(CC)CC)cc2)c1	27*	-2	-2	-2	i	2	1
C[C@H]1CN([C@@H](C)CO)C(=O)Cc2cc(NC(=O)CCC(F)(F)F)ccc2O[C@H]1CN(C)Cc1ccc(-c2ccccc2)cc1	29*	8	4	3	/	7	2
C[C@@H](c1ccccc1)N1C[C@@H](COCc2ccccc2)Oc2cc(N3CCC[C@H]3C(N)=O)ccc2S1(=O)=O	22*	7	5	6	/	5	1
CCCSC1=C(C#N)C(c2cccs2)C(C(=O)Nc2ccccc2)=C(C)N1 (configuration not stated)	28*	6	-8	-3	i	22*	7
COC(=O)[C@]12C[C@H](CC(=O)N3CCOCC3)C(=O)N(CCC3=CCCCC3)C1=C[C@H](C1CCCC1)O[C@@H]2C	4	0	1	-1	/	/	/

High-throughput results deposited in PubChem BioAssay by several laboratories.
